# Compound activity as filed in PubChem.
# Most compounds without a hit are left out; they make up all but 3.4% or so of the library.
# APP 5'UTR act: activates APP 5'UTR luciferase reporter | SH-SY5Y APP 5'UTR luciferase reporter, luminescence; zero percent = DMSO vehicle wells | actives 1% (n = 190,000) | activation, % at 2 µM;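 active means activation above a set limit, based on mean plus 3 SD of controls, cut at about 140% in these data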
# hgDAF-12 ag: activates the H. glycines DAF-12 receptor ligand-binding domain; HEK293 GAL4-hgDAF12 UAS-luciferase reporter, agonist luminescence; normalized to butyrate control; activation, % at 6.8 µM; AID 687014; actives 1.8% (n = 370,000);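 active means activation above a cutoff set at the mean of all screened compounds plus 3 SD, cut at about 10% in these data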;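 further: 0% = DMSO wells and 100% = sodium butyrate wells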
# ssDAF-12 act: activators of S. stercoralis DAF-12 nuclear receptor | HEK293 ssDAF-12/GRIP1 lit1-tk-luc reporter, luminescence; % of 3 µM dafachronic acid response | activation, % at 6.8 µM | actives 1% (n = 370,000) | AID 652126;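 active means activation above the mean over all tested compounds plus 3 SD, cut at about 0.9% in these data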;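 further: 0% = DMSO-only wells and 100% = 3 µM delta7-dafachronic acid wells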
# NF-kB expr up: raises NF-kB expression in human neuronal cells | actives 1.6% (n = 190,000) | AID 1239 | NF-kB reporter expression; hits give high values | fold change at 12.5 µM; in the data active means fold change above about 3.3
# hcDAF-12 act: activators of H. contortus DAF-12 nuclear receptor. HEK293 hcDAF-12 lit1-tk-luc reporter, luminescence; 0% DMSO, 100% Δ7-dafachronic acid. activation, % at 6.8 µM. AID 652067. actives 1.4% (n = 370,000);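 active means activation above the mean of all tested compounds plus 3 SD, cut at about 5.5% in these data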;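 further: 100% = response to 3 µM Δ7-dafachronic acid high control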
# * = called active by the depositor; nt = no result given.
SMILES,APP 5'UTR act,hgDAF-12 ag,ssDAF-12 act,NF-kB expr up,hcDAF-12 act
CC(=O)CC[C@H]1CC[C@]2(CCCN(C(=O)C(C)(C)C)C2)O1,nt,-0.9,2.2*,nt,0.3
Cc1ccc(C(=O)CC(=O)c2cc(Cl)ccc2O)cc1,121.7,9.2,1.1*,4.26*,2.9
O=C(/C=C/c1ccccc1)Nc1ccc(Br)cn1,-63.4,13.0*,0.6,0.97,1.4
CCCN1C(=O)C(O)(c2c(C)[nH]c3ccccc23)c2ccccc21 (centres undefined),nt,1.0,-0.3,nt,3.8
COc1cc(OC)c2c(O)c3c(=O)cc(C)oc3c(-c3c(OC)cc4cc5c(c(O)c4c3O)C(=O)CC(C)(O)O5)c2c1 (centres undefined),nt,5.6,-1.4,nt,-1.8
Nc1[nH]c(C(=O)c2ccccc2)c(-c2ccccc2C(F)(F)F)c1C(=O)NCc1ccc(F)cc1,nt,2.2,-1.1,nt,-0.4
CCN(CC)C(=O)Oc1ccc2cc(Br)ccc2c1,23.7,5.3,-1.5,2.13,6.3*
Cc1c(C(=O)Nc2nnc(C(F)(F)F)s2)oc2ccccc12,nt,0.9,-1.1,1.56,-0.6
Cc1ccc(NC(=O)c2ccc3nccnc3c2)c(C)c1,nt,11.5*,-0.2,nt,1.5
O=C(NCc1ccccc1)c1ccc(-c2ccccc2F)o1,21.2,10.1,0.9*,2.16,1.1
O=C(Nc1ccccc1[N+](=O)[O-])NC1CCCCN(Cc2ccc(Cl)cc2)C1=O (centres undefined),nt,-2.6,-1.4,nt,-2.4
CCCc1cc(C(=O)NC2CCCC2)no1,29.3,5.3,-0.1,1.51,2.5
C(=N\Nc1nncc2ccccc12)/c1ccccn1,nt,8.4,-0.2,nt,2.4
CCc1nnc(NC(=O)c2csc3c2CCC(C)C3)s1 (centres undefined),145.2*,nt,nt,1.14,nt
CCCCCCCCN1C(=O)[C@@H](CC(=O)N2CCN(C(=O)C3CC3)CC2)C[C@@]2(C(=O)OC)C1=C[C@H](C(C)C)O[C@@H]2C1CC1,nt,3.8,-1.2,nt,-2.1
Cc1ccc(NC(=O)c2cnccn2)cc1C,nt,11.4*,-0.4,nt,3.1
COc1cccc(C2c3c(ncn(-c4ccccc4)c3=N)Oc3ccc4ccccc4c32)c1 (centres undefined),nt,3.5,-1.4,nt,-0.1
CCc1ccc(NC(=S)N2CCCCCCC2)cc1,34.5,10.7*,0.4,2.15,-0.3
Nc1nc2ccccc2n1C(=O)c1ccc(F)cc1,187.8*,10.0,-0.2,3.17,5.5
Cc1nnc(Oc2ccccc2)c2ccccc12,25.8,2.6,-0.5,1.79,-1.2
c1cn2cc(CSC3CCCCC3)nc2s1,98.8,13.2*,0.8,2.71,2.2
O=C1C2CSCN2C(=O)CN1CCCN1CCN(C(c2ccccc2)c2ccccc2)CC1 (centres undefined),-10.1,-0.6,1.2*,0.89,-0.4
O=C(CCc1nnc(Cc2cccc(C(F)(F)F)c2)o1)NCC(F)(F)F,4.4,-1.8,-1.2,1.38,2.4
CN1C(=O)c2cc(NC(=O)Nc3ccccc3)ccc2OC[C@H]2O[C@@H](CC(=O)NCC(F)(F)F)CC[C@@H]21,nt,-0.7,-1.7,nt,1.8
O=C(Nc1cnc2ccccc2c1)c1cccc(-n2cnnn2)c1,60.1,9.4,0.0,1.45,6.3*
SMILES,APP 5'UTR act,hgDAF-12 ag,ssDAF-12 act,NF-kB expr up,hcDAF-12 act
COC(=O)CSCc1nc2ccccc2[nH]c1=O,24.8,2.2,0.8,1.09,5.6*
Cn1c2cc(S(C)=O)sc2c2cnn(Cc3cccc(N)c3)c(=O)c21 (centres undefined),nt,-0.7,-0.3,nt,-1.8
Brc1ccc(/C=N/Nc2nc3ccccc3o2)cc1,nt,11.5*,1.9*,nt,5.9*
Cc1[nH]c2ccccc2c1C1(O)C(=O)N(Cc2ccc3c(c2)OCO3)c2ccccc21 (centres undefined),14.8,0.1,0.4,3.31*,3.2
Cc1cc(C)c(C#N)c(SCc2nc3ccccc3c(=O)[nH]2)n1,152.7*,9.6,0.5,2.49,3.4
CCOC(=O)c1[nH]c2ccc(C)cc2c1N,111.2,5.1,-0.6,3.53*,3.1
CCOC(=O)C(=O)N1CCC(C(=O)NC2CCCc3ccccc32)CC1 (centres undefined),nt,1.3,-1.1,nt,-0.3
O=C(NCc1cccnc1)c1cc(-c2ccccc2)on1,2.5,11.7*,-1.2,2.85,1.4
Cc1ccnc(NC(=O)c2ccc(NC(=O)CC3SC(N4CCCC4)=NC3=O)cc2)c1 (centres undefined),nt,-1.3,-0.9,nt,-1.0
COC(=O)[C@]12C[C@H](CC(=O)N3CCCCC3)C(=O)N(Cc3ccc(Cl)cc3Cl)C1=C[C@H](C1CCCC1)O[C@@H]2C,nt,2.5,-0.5,nt,0.2
Cc1ccc(-c2[nH]c3ccccc3c2SCCN)cc1,nt,3.5,1.2*,nt,6.0*
O=C(CSc1nnc(-c2ccccc2F)n1-c1ccccc1)c1ccc2ccccc2c1,nt,3.3,-0.8,nt,-1.4
C/C=C/C(=O)N1CCc2cc(S(=O)(=O)N(C)Cc3ccco3)ccc21,nt,1.8,-1.4,nt,1.1
c1ccc(-c2ncc(-c3ccn[nH]3)s2)cc1,230.5*,22.3*,2.0*,7.31*,5.4
COc1ccc2oc(=O)c(-c3nc(C)cs3)cc2c1,199.3*,7.4,-0.3,2.1,2.7
O=C(Nc1ccc(Cl)cc1)N1CCC(c2ccccc2)C1 (centres undefined),168.8*,12.0*,0.7,6.2*,3.4
Cc1nc2ccc(C(=O)Nc3ccc(N(C)C)cc3)cc2s1,nt,-5.9,-1.9,nt,-4.4
Cc1ccc(NC(=O)c2ccccc2Cl)c(Cl)c1,52.6,10.7*,-0.4,2,0.6
CC(C)NC(=O)C1C(c2ccc(C(F)(F)F)cc2)=Nc2ccccc2N1C(=O)c1ccccc1 (centres undefined),nt,6.0,1.5*,nt,4.0
O=C(Nc1sc2c(c1CN1CCOCC1)CCC2)c1ccc(F)cc1,5.9,3.4,-1.4,1.23,5.9*
CC(C)(C)N1CSC(=S)N(Cc2ccccc2)C1,-13.5,-1.5,-1.1,4.47*,-1.5
CN(C)CCN1C(=O)c2cccc3cc([N+](=O)[O-])cc(c23)C1=O,nt,-5.2,0.3,nt,6.5*
COC(=O)[C@H](CC(C)C)N(Cc1cn(Cc2ccccc2)nn1)S(=O)(=O)c1ccc(F)cc1Br,nt,-4.2,-1.8,nt,-4.5
O=C(CSc1nnc(COc2ccc(Cl)cc2)n1Cc1ccco1)Nc1cccc2ccccc12,nt,1.4,-1.2,nt,-2.9
COc1ccc2c(c1)NC(c1cc(Cl)cc(Cl)c1O)c1cccn1-2 (centres undefined),8.9,1.6,0.0,3.73*,2.7
SMILES,APP 5'UTR act,hgDAF-12 ag,ssDAF-12 act,NF-kB expr up,hcDAF-12 act
Cn1c2c(c(=O)n(C)c1=O)[C@@]1(C(=O)Nc3ccccc31)C(C#N)=C(N)O2,7.1,-4.2,-0.9,0.96,1.5
COC(=O)[C@H]1C[C@]2(C(C=C(C)C)S(=O)(=O)c3ccccc3)c3ccccc3N[C@H]2N1 (some centres undefined),nt,1.1,-1.7,nt,1.2
CC(=O)[C@@H]1[C@@H](C(=O)c2ccc(F)cc2)[C@]2(C(=O)Nc3ccccc32)[C@H]2C=Cc3cc(F)ccc3N12,nt,-0.5,1.5*,nt,3.5
Cc1ccc(C(=O)/C=C/c2cn(CN3CCN(C)CC3)c3ccccc23)cc1,76.4,12.7*,-0.1,7.28*,0.6
CCCCCCCCNS(=O)(=O)CC1NCc2cc(OC)ccc21 (centres undefined),nt,1.1,-0.6,nt,-0.9
c1coc(-c2nnc(-c3ccc4c(c3)OCO4)o2)c1,88.2,12.8*,-0.3,2.62,3.5
CC(C)(C)c1csc(NC(=O)c2ccncc2)n1,18.0,-5.4,-1.2,1.27,-2.3
